From PubChem BioAssay
Shown are actives, neighbours in structure and some others; about 4.6% of the full set was active somewhere.
TRHR ag: TRH receptor (human) agonism | activation, % at 2 µM | 360,000 compounds, 0.18% hits | P34981 | TRHR cells, calcium flux fluo-8, FDSS agonist mode; further: 0% is about no effect
Target sequence (P34981 whole entry, looked up): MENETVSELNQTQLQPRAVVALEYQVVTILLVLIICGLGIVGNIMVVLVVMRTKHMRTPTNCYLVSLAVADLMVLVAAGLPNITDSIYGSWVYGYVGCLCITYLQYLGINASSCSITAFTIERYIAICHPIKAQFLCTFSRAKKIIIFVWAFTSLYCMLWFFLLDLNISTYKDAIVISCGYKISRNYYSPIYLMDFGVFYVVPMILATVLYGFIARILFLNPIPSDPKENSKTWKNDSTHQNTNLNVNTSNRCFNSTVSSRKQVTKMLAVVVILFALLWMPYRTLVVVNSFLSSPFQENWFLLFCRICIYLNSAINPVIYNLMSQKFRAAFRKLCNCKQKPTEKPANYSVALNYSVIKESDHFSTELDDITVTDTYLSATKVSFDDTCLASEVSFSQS
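Agonist-mode FDSS calcium read (Ex 480/Em 530, 1 s cycles) in 1536-well TRHR cells with fluo-8 dye, after 10-cycle baseline and 23 nL compound addition; TRH at EC20 (10 nM final) added afterwards for the enhancer phase.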
TRHR PAM: allosterically enhances the human TRH receptor; TRHR cells, fluo-8 calcium fluorescence, EC20 TRH enhancement; enhancement, % at 2 µM; 360,000 compounds, 0.66% hits; in the data active means enhancement above about 30%; further: 0% is about no effect
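Enhancer read-out: after compound pinning and an initial kinetic agonist-mode read, an EC20 of TRH (10 nM final) was injected and fluo-8 calcium signal (Ex 480/Em 530) followed at 1 s/cycle for 100 cycles in TRHR-expressing cells.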
D1 antagonist: antagonists of human D1 dopamine receptor | P21728 | HEK293 TREx D1 cells, calcium flux, dopamine EC80; stronger effect = lower value | activity change, negative = inhibition, % at 10 µM | 360,000 compounds, 3.2% hits; in the data active means activity change below about -30%; further: on the % scale 0 is the no-effect control and ±100 the full control effect
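Allosteric or orthosteric antagonism assessed as attenuation of the calcium response to EC80 dopamine, added 180 s after compound, in induced HEK293 Trex D1 cells loaded with no-wash calcium dye.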
D1 PAM: enhances dopamine response at the human D1 receptor; 360,000 compounds, 0.036% hits; potentiation, % at 10 µM; HEK293 TREx D1 cells, calcium flux, dopamine EC20 potentiation; AID 504651; in the data active means potentiation above about 30%; further: 0% is about no effect
D1 agonist: activates the human D1 dopamine receptor; P21728; HEK293 T-REx D1 cells, calcium flux, agonist mode; activation, % at 2 µM; 360,000 compounds, 1% hits; AID 504660; further: 0% is about no effect
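Tetracycline-induced HEK293 TREx D1 cells, force-coupled to calcium signalling, were dye-loaded with a no-wash calcium kit. Compound was pin-added after a 10 s baseline. Fluorescence was read kinetically at 1 cycle/s for 180 s, with calcium rises flagged as agonism.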
The depositor's hits bear a star; nt = no result given. Unless noted, no stated cut-off is given here; in the data, active means activation above about 30%; inactive means the rest.

SMILES | TRHR ag | TRHR PAM | D1 antagonist | D1 PAM | D1 agonist
FC(F)(F)c1cccc(N2CCN(c3ncnc4c3nc3n4CCCC3)CC2)c1 | 0 | 1 | -25 | 0 | 9
COc1ccc(CCNC(=O)Cn2nc(C)n3c(cc4occc43)c2=O)cc1OC | 1 | 0 | -3 | -3 | 2
CCc1ccc(Nc2cc(=O)n(C3CCCCC3)c(=O)[nH]2)cc1 | 7 | -5 | -35* | -3 | 34*
COc1ccccc1/C=C/C(=O)NCC(=O)N/N=C/c1ccc2c(c1)OCO2 | 0 | -2 | 6 | 4 | -4
CCOC(=O)c1sc(NC(=O)c2ccc(C)s2)cc1C | 0 | 4 | 25 | -6 | -1
O=C(CCC1N=C2c3ccccc3N=C(SCC(=O)Nc3ccc(F)cc3)N2C1=O)NCc1cccs1 (configuration not stated) | 0 | -6 | -24 | 4 | -1
CCOC(=O)c1ccc(NC(=O)CN(C)S(=O)(=O)c2ccc(Br)s2)cc1 | 0 | -6 | -38* | -12 | 10
Cc1oc2ccc(O)c(CN3CCCCCC3)c2c1C(=O)Nc1cccc(C(F)(F)F)c1 | -1 | 7 | -19 | 0 | 28
CCOC(=O)C1=C(C)N=c2s/c(=C\c3ccc(OCC(=O)O)cc3)c(=O)n2C1c1ccc(Cl)cc1 (configuration not stated) | 9 | 4 | 2 | -5 | 38*
CCOC(=O)c1ccc(NC(=O)C2CCCN(c3ncnc4onc(C)c34)C2)cc1 (configuration not stated) | 1 | 10 | -9 | -2 | 7
CC(NC(=O)[C@H](Cc1c[nH]c2ccccc12)NC(=O)[C@@H]1Cc2ccccc2CN1)c1ccccc1 (some centres not stated) | 0 | 30* | -5 | 5 | 8
Cc1cc(C)cc(NC(=O)CSc2oc(-c3ccccc3)nc2S(=O)(=O)c2ccccc2)c1 | 1 | 6 | -28 | 2 | 3
Cc1ccc(C)c(NC(=S)NC2CC3CCC(C2)N3Cc2ccco2)c1 (configuration not stated) | -1 | 6 | -5 | -2 | 21
Cc1ccc(Cc2cnc(NC(=O)c3ccc4c(c3)CC(c3ccccc3)OC4=O)s2)cc1 (configuration not stated) | -1 | 2 | -31* | -3 | 1
N=c1c2c(n(Cc3ccc(Cl)cc3)c3c1CCC3)CCC2 | 1 | 12 | 0 | -6 | 1
CC1CN(C(=O)CSc2nnc(-c3cccs3)n2N)CC(C)O1 (configuration not stated) | 0 | -7 | -34* | 8 | 2
COC(=O)c1cc(OC)c(OC)c(OC)c1NC(=O)c1cc(=O)n(C)c(=O)n1C | 2 | 5 | -11 | -1 | -1
CC(C)C1(CCNC(=O)c2cccs2)CCOC(C)(C)C1 (configuration not stated) | 1 | -7 | 4 | 0 | 1
Cc1ccc(S(=O)(=O)N2c3ccccc3OCC2C(C)(C)C)cc1 (configuration not stated) | 0 | -6 | 0 | -6 | 1
Cc1ccc(S(=O)(=O)NCc2ccc(C(=O)NC3CC3)cc2)cc1 | 0 | -1 | -6 | -3 | 2
COc1ccccc1NC(=O)c1ccc(NC(=O)CSc2ncn[nH]2)cc1 | 0 | -2 | -45* | -4 | 3
N#CC(C#N)=C1C=C2C=C(N3CCOCC3)CCC2CC1 (configuration not stated) | 231* | -20 | 10 | 17 | 522*
CC(NCC(O)COCCC12CC3CC(CC(C3)C1)C2)c1ccccc1 (configuration not stated) | 1 | -1 | 56 | 12 | 169*
Cc1ccccc1OCC(=O)Nc1ccc2c(c1)Cc1ccccc1-2 | -1 | 5 | -24 | -2 | 6
CCCCOc1cccc(C2c3c(oc4ccccc4c3=O)C(=O)N2c2ccccn2)c1 (configuration not stated) | 0 | 3 | 0 | -3 | 1
SMILES | TRHR ag | TRHR PAM | D1 antagonist | D1 PAM | D1 agonist
CC(C)[C@H](NC(=O)c1ccccc1F)C(=O)NCc1ccc(S(N)(=O)=O)cc1 | 0 | -16 | 11 | 3 | 0
COCc1cc(CN2CCCC(C(=O)Nc3ccc(-c4ccco4)cc3)C2)ccc1OC (configuration not stated) | 1 | 22 | -30* | 4 | 2
CCN(CC)c1ccc(NC(=O)C2CCN(c3nnc(-n4cccc4)s3)CC2)c(C)c1 | -1 | -2 | -38* | 0 | 0
CC(=O)Nc1ccc(S(=O)(=O)N2CCC(C(=O)Nc3nccs3)CC2)cc1 | 1 | -7 | -39* | -5 | 0
CCC(CC)C(=O)Nc1cc(-c2cccc(C)c2)nn1-c1ccccc1 | 0 | -10 | 0 | 0 | -1
Cc1ccc(NC(=O)CSc2nc(=O)n(Cc3ccccn3)c3c2CCC3)cc1F | -1 | 2 | nt | -4 | -1
CCOC(=O)/C(=C\c1ccc([N+](=O)[O-])o1)NC(=O)c1ccccc1 | 2 | -7 | -36* | -3 | 27
CN1CCN2c3ncccc3Cc3ccccc3[C@@H]2C1 | 0 | 17 | -32* | -11 | 4
CCC(Cn1nnc2ccccc2c1=O)NC(=O)Nc1cccc(Cl)c1 (configuration not stated) | -2 | -18 | 5 | -1 | 0
CCSc1ccccc1C(=O)N1CCN(c2nc3ccccc3s2)CC1 | -1 | 6 | nt | 8 | 31*
CC(C)[C@H](NC(=O)OCc1ccccc1)C(=O)OCC(=O)N1CCN(c2ccc(F)cc2)CC1 | -1 | 2 | -65* | -2 | 6
CCOC(=O)c1[nH]c2ccc(C)cc2c1NC(=O)CN1CCCCC1 | 0 | -4 | -10 | 0 | -1
CCC1(c2ccc(OC)cc2)NC(=O)N(CC(=O)N2CCc3ccccc32)C1=O (configuration not stated) | 7 | -1 | 6 | -5 | 39*
Cc1cccc(C)c1NC(=O)CN1CCN(CCCC(c2ccc(F)cc2)c2ccc(F)cc2)CC1 | 1 | 0 | -53* | -6 | 8
C=CCNC(=O)c1onc(CSc2ccc(F)c(F)c2)c1C(=O)O | 0 | 4 | 136 | 1 | 31*
CCCC(O)(CCN1CCCCC1)c1ccc(OCC)cc1 (configuration not stated) | 0 | -2 | -10 | -2 | 3
Cc1cc(OCCOCCNC(C)C)cc(C)c1Cl | 3 | 5 | -7 | -6 | 20
COCCNC(=O)c1ccc2c(c1)N(Cc1ccc(C(F)(F)F)cc1)C(=O)c1ccccc1S2 | 2 | -7 | 18 | 4 | -1
CCS(=O)(=O)c1ncc(Cl)c(C(=O)Nc2ccccc2)n1 | 2 | -21 | -30* | -3 | 5
CCOC(=O)C(NC(=O)c1cccc(Cl)c1)(OCc1ccc(F)cc1)C(F)(F)F (configuration not stated) | -3 | 13 | -35* | -3 | 13
COC(C(=O)Nc1ccc(NC(=O)C(OC)c2ccccc2)cc1)c1ccccc1 (configuration not stated) | 3 | -3 | -25 | -1 | 5
CC1OC(Nc2ccc(N=Nc3ccccc3)cc2)C(O)C(O)C1O (configuration not stated) | 1 | -4 | -10 | -5 | 31*
CC(=O)c1cccc(NC(=O)CCCSc2ccccc2)c1 | 0 | -9 | -39* | nt | 15
